Laboratory results published in PubChem BioAssay (NCATS).
Values joined by “and” are separate entries in the source; they are usually repeats but may differ in a detail not shown here. Equal values may be shown once. Inconclusive results are not listed. A structure can be active in one record and inactive in another. Active and inactive are the calls of the source. Calls come from the whole dose curve; as a rule, active = well fitted curve in the direction sought with a large enough effect; inconclusive = small, poorly fitted or top-dose-only effect, or another doubt; inactive = no such curve, though single readings can be large; an effect the other way counts as inactive or inconclusive.

Experiments:
[1] = Viability qHTS for spleen associated tyrosine kinase inhibitor (SYKi) naive MV4-11 cells (AID 1963823); note: nearly all actives have a fitted effect of over 40% in size
Procedure, shortened: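 Viability of MV4-11 AML cells lacking prior SYK inhibitor exposure is scored by CellTiter-Glo luminescence following 72 hr compound incubation at 37 C, 5% CO2, seeded at 500 cells per well.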

[2] = Viability qHTS for spleen associated tyrosine kinase inhibitor (SYKi) drug resistant MV4-11 cells (AID 1963824); note: nearly all actives have a fitted effect of over 35% in size
Procedure, shortened: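 SYK-inhibitor-resistant MV4-11 AML cells were seeded at 500 per well onto compound and cultured 72 hours (37 °C, 5% CO2). CellTiter-Glo was then added, and after 10 min at room temperature, luminescence gave viability.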

[3] = Cellular viability qHTS for adrenocortical cancer (ACC) cell line SW-13 (AID 1963989); conditions: SW-13 ACC cells viability, CellTiter-Glo, 48 h; activity (max response): stronger effect = lower value; note: nearly all actives have a fitted effect of over 65% in size;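 for activity (max response): cells grown in serum-free medium with ITS supplement; % is set by controls: 0 for no effect and ±100 for the full control effect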
Procedure, shortened: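 SW-13 cells in ITS-supplemented serum-free DMEM were plated overnight, then exposed for 48 h at 37C to compound titrations (up to 46 uM final). Viability was read by CellTiter-Glo luminescence; four-parameter logistic fits gave IC50 and efficacy.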

[4] = Cellular viability qHTS for adrenocortical cancer (ACC) cell line NCI-H295R (AID 1963990); note: nearly all actives have a fitted effect of over 60% in size
Procedure, shortened: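 Luminescent ATP read-out (CellTiter-Glo, 20 min RT) after 48 h drug exposure of NCI-H295R cells; a titration up to 46 uM final. Data normalized to doxorubicin (100% inhibition) and DMSO (0%); 4-parameter fit gives IC50, max response.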
Potency is the fitted concentration of half-maximal effect.

Compound | Potency [1] | Potency [2] | activity (max response) [3] | Potency [4] | Potency [3]
CC(O)C(=O)O (configuration not stated) | inactive | inactive | 6.49% (inactive) | inactive | 
OCCN1CCN(CCCN2c3ccccc3Sc3ccc(Cl)cc32)CC1 | 11900 nM (active) | 8.41 µM (active) |  | 2.59 µM (active) | 6.51 µM (active)
NS(=O)(=O)c1cc2c(cc1C(F)(F)F)NCNS2(=O)=O | inactive | inactive | -4.83% (inactive) | inactive | 
COc1ccc(/C=C\c2cc(OC)c(OC)c(OC)c2)cc1O | 5.3 nM (active) | 0.0047 µM (active) |  | 0.0089 µM (active) | 0.01 µM (active)
Nc1ccc(C(=O)OCC(O)CO)cc1 (configuration not stated) | inactive | inactive | 13.4% (inactive) | inactive | 
CC(C)NCC(O)COc1cccc2[nH]ccc12 (configuration not stated) | inactive | inactive | -13.8% (inactive) | inactive | 
Nc1ccc(C(=O)NCC(=O)O)cc1 | inactive | inactive | -9.96% (inactive) | inactive | 
CCCCCCCCCCCCCCCC[n+]1ccccc1 | 668 nM (active) | 0.668 µM (active) |  | 5.8 µM (active) | 3.66 µM (active)
CN=C(NC#N)NCCSCc1nc[nH]c1C | inactive | inactive | -4.08% (inactive) | inactive | 
Cc1noc(C)c1-c1ccc(-c2cc(C(N)=O)c(NC(N)=O)s2)c(O[C@H]2CCNC2)c1 | 2310 nM (active) | 3.26 µM (active) | -22.5% (inactive) | inactive | 
C[C@@H](O)[C@@H]1NC(=O)[C@H](CCCCN)NC(=O)[C@@H](Cc2c[nH]c3ccccc23)NC(=O)[C@H](Cc2ccccc2)NC(=O)[C@@H](NC(=O)[C@H](N)Cc2ccccc2)CSSC[C@@H](C(=O)N[C@H](CO)[C@@H](C)O)NC1=O | inactive | inactive | -1.31% (inactive) | inactive | 
CC1(C)CN(C(=O)c2ccc(-c3cccc4nc(NC(=O)C5CC5)nn34)cc2)C1 | 6610 nM (active) | 16.4 µM (active) | 2.66% (inactive) | inactive | 
C[C@@H]1C(=O)OC2[C@H](O)[C@]34[C@H]5C[C@@H](C(C)(C)C)[C@]36[C@@H](OC(=O)[C@@H]6O)O[C@@]4(C(=O)O5)[C@]21O (some centres not stated) | inactive | inactive | 5.05% (inactive) | inactive | 
CN1C(C)(C)CCCC1(C)C | inactive | inactive | -4.6% (inactive) | inactive | 
CN(C)CCNC(=O)NC[C@H]1CC[C@@H]2[C@H](O1)c1cc(C(F)(F)F)ccc1N[C@H]2c1ccccc1 | 148 nM (active) | 0.132 µM (active) |  | 0.891 µM (active) | 0.251 µM (active)
C#C[C@]1(O)CC[C@H]2[C@@H]3CCc4cc(O)ccc4[C@H]3CC[C@@]21C | inactive and 14.8 µM (active) | inactive and 7.42 µM (active) |  | 3.55 µM (active) | 7.94 µM (active)
O=C1NCCN1CCN1CCC(c2cn(-c3ccc(F)cc3)c3ccc(Cl)cc23)CC1 | 668 nM (active) | 1.19 µM (active) |  | 4.11 µM (active) | 10.3 µM (active)
O=C(/C=C/c1ccc(Cl)cc1)N1CCC2(CC1)CN(Cc1ccc(Cl)c(Cl)c1)C(=O)O2 | 18600 nM (active) | 11.8 µM (active) | -3.3% (inactive) | inactive | 
CC1(C)[C@@H](OC(=O)CCC(=O)O)CC[C@]2(C)[C@H]3C(=O)C=C4[C@@H]5C[C@@](C)(C(=O)O)CC[C@]5(C)CC[C@@]4(C)[C@]3(C)CC[C@@H]12 | inactive | inactive | 2.49% (inactive) | inactive | 
CC(/C=C/C(=O)NO)=C\[C@@H](C)C(=O)c1ccc(N(C)C)cc1 | 326 nM (active) and 296 nM (active) | 259 nM (active) and 332 nM (active) |  | 3.98 µM (active) | 6.31 µM (active)
Cc1[nH]c2ccccc2c1CCNCc1ccc(/C=C/C(=O)NO)cc1 | 29.5 nM (active) | 0.0263 µM (active) |  | 0.112 µM (active) | 0.251 µM (active)
CCN(CC)CCOC(=O)C(c1ccccc1)C1CCCCC1 (configuration not stated) | inactive | inactive | 12.1% (inactive) | inactive | 
O=C(O)C1=CO[C@@H](O[C@@H]2O[C@H](CO)[C@@H](O)[C@H](O)[C@H]2O)[C@@H]2C(CO)=CC[C@H]12 | 10.1 µM (active) and inactive | 12.8 µM (active) and inactive | 7.35% (inactive) | inactive | 
